Most compounds without a hit are left out; they make up all but 8.1% or so of the library.
ClpP mod: qHTS Assay for Activators of ClpP; purified B. subtilis ClpP, FRET peptide cleavage, 20 min; Potency, µM (series often up to 57.5 µM), without a hit: top-dose activity change, negative = active; 1.9% of 340,000 active; AID 651965, 2013; active = well fitted falling curve with a large enough effect; inconclusive = small, poorly fitted or top-dose-only effect; inactive = no such curve, though single readings can be large or run the other way; also: the source files actives as falling curves though it sought activators and does not explain the sign; nearly all actives have a fitted effect of over 65% in size
Target sequence (P80244 whole entry, looked up): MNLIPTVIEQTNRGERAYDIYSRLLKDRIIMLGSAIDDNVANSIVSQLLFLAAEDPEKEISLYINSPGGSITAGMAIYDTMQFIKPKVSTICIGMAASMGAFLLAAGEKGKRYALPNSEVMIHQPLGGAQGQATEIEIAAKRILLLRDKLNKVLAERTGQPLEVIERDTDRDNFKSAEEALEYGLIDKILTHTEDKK
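FRET quenching reversal measured ClpP activation: 10 microg/mL B. subtilis ClpP at pH 8 with the FRET-FV decapeptide, read at 430 nm after 320 nm excitation. The 20-min minus 0-min signal was scaled between DMSO/no-enzyme wells and ADEP (5.8 microM final).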
Sfp PPTase inh: Sfp phosphopantetheinyl transferase inhibition; AID 1490; Potency, µM, for the others: largest response in the series, negative = inhibition, actives largely listed as inhibitors; Q9F4F7; Biochemical Sfp PPTase activity, qHTS; 3.5% of 310,000 active;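 also: the enzyme is Sfp with the accession as filed and its product quenches rhodamine fluorescence; 0% = enzyme reaction without inhibitor and -100% = no enzyme wells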
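Buffer: 50 mM Hepes-Na pH 7.6, 10 mM MgCl2, 0.01% Nonidet P-40, 0.01% BSA. Enzyme 15 nM, pre-exposed to compound 15 min; substrates then added and fluorescence change tracked over 30 min.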
Epigenetic reg: epigenetic control regulation, reporter derepression | murine LDR cells, GFP reporter derepression, 30 h | Potency, µM (highest dose often 53.9 µM), for inactives: at the highest dose GFP activation, actives largely listed as activators | 0.2% of 280,000 active | AID 1865; also: % of control where 0% means no effect; nearly all actives have a fitted effect of over 60% in size
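In this reporter-derepression format, murine cells bearing a silenced integrated CMV-GFP locus incubate with test compound (30 h, 37 C), then are washed and imaged; fluorescent objects of 20–120 um count as induced cells.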
Gal4-VP16 FLuc: inhibits Gal4-VP16 luciferase reporter, ROR gamma counter-screen | Drosophila S2 Gal4-VP16 UAS-luciferase, luminescence, 20 h | Potency, µM (highest dose often 53.6 µM), for the others: at the highest dose activity, negative = inhibition, actives largely listed as inhibitors | 3.5% of 310,000 active;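 also: Gal4-VP16 expression switched on by copper sulfate through the metallothionein promoter; % is scaled to controls: 0 for no effect and ±100 for the full control effect; nearly all actives have a fitted effect of over 50% in size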
PINK1 modulator: PINK1 expression modulation; Potency, µM (doses to about 76.6 µM), inactives show top-dose activation (PINK1 increase), actives largely listed as activators; PINK1 immunofluorescence, high-content cytometry, 24 h; 0.2% of 410,000 active; active = well fitted activation curve with a large enough effect; inconclusive = small, poorly fitted or top-dose-only effect; cell line not stated here; also: % of control where 0% means no effect; nearly all actives have a fitted effect of over 65% in size
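Readout is PINK1 immunofluorescence, quantified alongside mitochondrial, cell and nuclear markers by laser-scanning microplate cytometry. Cells from a stable line were exposed to compound titrations (5 concentrations) for 24 hours, with CCCP controls.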
RORgamma inh: ROR gamma (mouse) transcription inhibition; P51450; Drosophila S2 Gal4-RORgamma UAS-luciferase reporter, 20 h; 5.4% of 310,000 active; AID 2551; Potency, µM (doses to about 53.6 µM), for the others: at the highest dose activity change, negative = inhibition, most hits filed as inhibitors; also: % is scaled to controls: 0 for no effect and ±100 for the full control effect; nearly all actives have a fitted effect of over 60% in size
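Drosophila S2 cells stably expressing Gal4-DBD/mouse RORγ fusion under metallothionein promoter plus UAS-luciferase; compound 1 h, then 700 uM CuSO4 induction for 20 h at ambient temperature; inhibition read as reduced luminescence.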
Numbers without * were called inactive; ? = inconclusive; / = no result given; [ ] = remark or other dose. Unless noted, calls follow the shape of the dose curve; as a rule, active = well fitted curve in the direction sought with a large enough effect; inconclusive = small, poorly fitted or top-dose-only effect, or another doubt; inactive = no such curve, though single readings can be large; an effect the other way counts as inactive or inconclusive. Potency is read from the fitted curve at half-maximal effect.

SMILES	ClpP mod	Sfp PPTase inh	Epigenetic reg	Gal4-VP16 FLuc	PINK1 modulator	RORgamma inh
CCOC(=O)c1cnc(-n2nc(C)cc2C)nc1NCCO	?	2.0%	0.9%	-4.6%	8.5%[38.3 µM]	?
CCOc1cc(C2Nc3ccccc3C(=O)N2c2ccccc2)ccc1O (stereo unspecified)	?	6.8%	0.7%	8.1%	2.8%[38.3 µM]	-0.4%
COc1cccc(-n2c(-c3ccco3)nc3c(cnn3-c3ccccc3C)c2=O)c1	-1.5%	/	-3.1%	/	0.5%	/
COc1ccc(OCC(=O)Nc2sc3c(c2C(=O)NCC2CCCO2)CCC3)cc1 (stereo unspecified)	-19.9%	?	3.8%	-10.9%	11.2µM*	9.6%
CC(NCC(O)COCCC12CC3CC(CC(C3)C1)C2)c1ccccc1 (stereo unspecified)	-0.3%	-27.1%	2.6%	?	-2.9%	12.6µM*
Cc1ccc(NC(=O)CN(C)C(=O)C(C)OC(=O)c2ccccc2NCCO)cc1 (stereo unspecified)	25.1µM*	/	/	/	3.5%	/
O=C(Cn1nc(-c2ccco2)ccc1=O)Nc1ccc(Cl)c(Cl)c1	/	56.2µM*	/	-2.3%	-0.2%	3.7%
CC(=O)c1ccc(N2CCN(S(=O)(=O)c3ccc4c(c3)CC(C)N4C(C)=O)CC2)cc1 (stereo unspecified)	/	1.9%	/	?	1.3%	?
CC/C(=C/c1ccccc1OC)c1cc(-c2ccccc2)cc2oc3ccccc3c12	4.4%	/	/	/	/	/
O=C(c1ccc(N2CCC(NCCCn3ncc4ccccc43)CC2)cc1)N1CCOCC1	/	/	/	/	-0.2%	/
Cc1cc(C(=O)C(=O)Nc2nnc(C(C)C)s2)c(C)n1-c1ccccc1	-10.1%	/	-3.8%	/	1.4%	/
O=C(CSc1c2c(nc3ccc(Cl)cc13)CCCC2)N1CCN(c2cccc(Cl)c2)CC1	-5.3%	/	-3.5%	/	3.4%	/
O=C(O)c1cccc(-n2cnc3cccnc32)c1	-1.2%	/	3.6%	/	0.6%	/
COc1ccc(-c2nn(-c3ccccc3)cc2/C=N/NC(=S)NC(C)C)cc1OC	-12.2%	11.5%	0.0%	2.24µM*	6.3%	1.41µM*
COC(=O)c1sc(=S)n(-c2cccc(Cl)c2)c1N	-0.1%	31.6µM*	-1.8%	-8.2%	-3.2%[38.3 µM]	-0.5%
O=C(O)c1cccc(NC(=S)N/N=C/c2cccnc2)c1	/	?	0.9%	-3.9%	0.4%	?
CCCCCCCCCCCCCCCC(N)=O	/	10.3%	0.0%	-0.9%	/	0.2%
Cc1cnn(CCC(=O)NNC(=S)Nc2ccccc2)c1	1.1%	-8.9%	-1.1%	1.12µM*	6.1%[38.3 µM]	0.1µM*
CCOC(=O)c1c(-c2ccc(C)cc2)cn2ccccc12	12.6µM*	?	0.8%	?	16.9%	0.6%
COc1cc(OC)c(OC)cc1/C=N/n1c(-c2n[nH]c3c2CCC3)n[nH]c1=S	16.9%	22.4µM*	2.0%	-4.1%	-0.4%	-7.5%
O=C(Nc1nc2ccccc2[nH]1)c1cccc(F)c1	/	16.1%	/	7.08µM*	7.0%	5.62µM*
CC(=O)c1c(C)oc2ccc(NS(=O)(=O)c3ccc(F)cc3C)cc12	/	18.3%	/	12.6µM*	9.4%	?
CCCS(=O)(=O)c1c(S(=O)(=O)CCC)c2cc(C(C)(C)C)ccn2c1C(=O)c1ccc(OC)c(OC)c1	-0.7%	/	-1.0%	/	-0.7%	/
CC1=NOC(=O)/C1=C\c1ccc(-c2ccc(Cl)cc2Cl)o1	-0.2%	44.7µM*	17.7%	?	-1.9%	2.2%
COc1ccc(-c2nn(-c3cccc([N+](=O)[O-])c3)c3c2cnc2cc4c(cc23)OCO4)cc1	-1.9%	/	-3.4%	/	1.3%	/

Screening results from PubChem BioAssay.
